Compound activity: PubChem BioAssay, several laboratories
Sampled rows, rich in hits. Any-hit rate of the full collection: about 27%.
CYP2C19 inhib: blocks human cytochrome P450 2C19; P33261; CYP2C19 Supersomes, luciferin-H EGE luminescence, 30 min; inhibition, % at 5 µM; 21% of 96,000 active;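 active = CYP2C19 inhibition above a set limit at 5 µM in the primary screen, cut at about 50% in these data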;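 note: plate controls were negative control wells for no effect and 2.5 mM tranylcypromine positive control for full effect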
Pyk2 oligo antag: Pyk2 (human) oligomerization antagonism; Q14289; z-score (the deposit names both 25 µM and 10 µM); 0.83% of 99,000 active; Q293 cells, Pyk2 FERM NanoBiT luminescence; stronger effect = lower value;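 active = Z-score of -3 or lower, scaled per plate to the spread of control and sample wells; inactive = z-score above -3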;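 note: negative z-score means lost luminescence so less FERM oligomerization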
Cav3 T inh: blocks human Cav3.2 T-type calcium channel; AID 449739; Cav3.2-expressing cells, Fluo-4 calcium fluorescence FDSS; stronger effect = lower value; 4% of 100,000 active; O95180; B-score at 10 µM;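 active = single-dose well whose peak fluorescence ratio is a statistical outlier from its plate by either plate-standardised score or position-corrected B-score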
CYP2C9 act: increases human cytochrome P450 2C9 activity. P11712. recombinant CYP2C9, luciferin-H conversion, luminescence; stronger effect = higher value; factor 1 = untreated enzyme, 0 = blocked. activation factor at 5 µM. 1.4% of 96,000 active;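 active = activation factor of 2 or more for CYP2C9 at a 5 µM dose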;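 note: 0 = sulfaphenazole-blocked wells and 1 = vehicle-only wells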
Target sequence (P11712 whole entry, looked up): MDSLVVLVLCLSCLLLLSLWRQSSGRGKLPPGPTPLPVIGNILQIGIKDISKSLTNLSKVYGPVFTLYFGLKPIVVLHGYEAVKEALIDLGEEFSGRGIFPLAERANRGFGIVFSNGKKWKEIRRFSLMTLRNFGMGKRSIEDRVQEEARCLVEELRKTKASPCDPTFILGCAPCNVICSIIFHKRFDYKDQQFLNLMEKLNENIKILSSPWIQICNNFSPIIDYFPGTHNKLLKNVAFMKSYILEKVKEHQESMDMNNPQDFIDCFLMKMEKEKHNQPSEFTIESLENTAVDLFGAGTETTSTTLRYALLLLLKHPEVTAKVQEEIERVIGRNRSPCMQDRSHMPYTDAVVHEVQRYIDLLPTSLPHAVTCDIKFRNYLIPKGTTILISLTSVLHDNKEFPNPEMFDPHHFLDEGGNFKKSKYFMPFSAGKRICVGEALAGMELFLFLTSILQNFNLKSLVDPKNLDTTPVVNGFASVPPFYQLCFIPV
CYP2C9 inhib: human CYP2C9 inhibition. P11712. CYP2C9 Supersomes, luciferin-H conversion, luminescence. inhibition, % at 5 µM. 20% of 96,000 active. AID 777;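 active = blocking of liver enzyme CYP2C9 beyond about 50% at 5 µM, limit read from the data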
CYP2C19 activ: activators of human cytochrome P450 2C19; P33261; recombinant CYP2C19, luciferin-H EGE luminescence; stronger effect = higher value; 0 = fully inhibited enzyme, 1 = untreated enzyme; activation factor at 5 µM; 96,000 tested, under 10 active; AID 1025;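 active = activation factor of at least 2 at 5 µM in the primary screen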;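 note: 0 = wells with 2.5 mM tranylcypromine and 1 = vehicle-only wells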
Active calls of the source: *; . = no result shown.

SMILES	CYP2C19 inhib	Pyk2 oligo antag	Cav3 T inh	CYP2C9 act	CYP2C9 inhib	CYP2C19 activ
Cc1ccc2c(c1)nnn2C1CCN(S(C)(=O)=O)CC1	30.8	3.8	0.712	0.9	11.9	0.7
O=C(CCSc1nnc(-c2ccncc2)o1)Nc1ccccc1	86.4*	1.3	1	0.2	84.9*	0.1
COc1ccc(Cl)cc1N(CC(=O)N1CCN(Cc2ccccc2)CC1)S(C)(=O)=O	54.8*	-0.23	1.37	0.9	11.6	0.5
CCOc1cccc(-c2nn3c(-c4cc(C)[nH]n4)nnc3s2)c1	10.5	-0.48	2.05	0.8	16.9	0.9
COc1cc(S(=O)(=O)NCCc2ccc3c(c2)OCO3)ccc1-n1cnnn1	95.7*	1.76	-0.175	0.1	87.3*	0
Cc1cccc(C)c1OCCCCc1c(C)n[nH]c1C	59.9*	0.08	-3.88	0.3	70.1*	0.4
Cc1ccc(NC(=O)C2C(c3ccccc3)C=CC(c3ccccc3)C2C(=O)O)cc1 (stereo unspecified)	3.9	-0.87	-3.01	0.8	24.6	1
Cc1csc(NC(=O)c2ccccc2O)n1	-1.8	-0.57	1	0.9	12.0	1
CCCC(C)C(=O)NCc1ccccc1OC (stereo unspecified)	14.9	0.15	-0.0334	1.2	-15.2	0.9
Cc1ccc(CCC(=O)Nc2ccc(S(N)(=O)=O)cc2)o1	-17.2	0.5	0.11	1.2	-19.3	1.2
COc1ccc(OCCSc2nnc(CCNC(=O)c3ccc(OC)cc3)n2C)cc1	11.1	1.7	0.352	0.8	24.4	0.9
Cc1ccc(S(=O)(=O)Nc2cc(-c3nn(C)c(=O)c4ccccc34)ccc2N2CCOCC2)cc1	93.0*	-0.38	-1.75	0.1	94.5*	0.1
COc1ccc(NC(=O)CNS(=O)(=O)c2ccc(Cl)cc2)cc1	.	0.4	.	.	.	.
Cc1cc(-c2csc(N)n2)c(C)n1CCC(C)C	95.1*	0.31	-0.41	0.2	80.6*	0
O=C(c1ccc(CNS(=O)(=O)c2ccccc2)cc1)N1CCN(Cc2ccccc2)CC1	40.9	0.43	0.0457	0.5	45.7	0.6
COc1ccc(/C=N/NS(=O)(=O)c2ccc(C)cc2)cc1OC(=O)c1ccccc1	5.2	2.03	.	0.6	37.4	0.9
COc1ccc(CNC(=S)Nc2cc(C)ccc2C)cc1	97.7*	-0.48	-1.33	0.8	15.9	0
COc1ccc(C(C)=O)cc1CSc1nnc(-c2ccccc2O)n1-c1ccccc1	45.2	-1.48	-0.443	0.5	53.3*	0.5
CC(C)OC(=O)CC12CN(C)CC(CC(=O)OC(C)C)(CN(C)C1)C2=O	-16.1	-0.25	-0.248	1.1	-10.2	1.2
Cc1ccc(S(=O)(=O)N/N=C/c2c(C)nn(-c3ccccc3)c2C)cc1	56.3*	-0.98	-2.47	0.2	75.4*	0.4
CC(C)c1nc(CN(C)C(=O)N[C@H](C(=O)N[C@@H](Cc2ccccc2)C[C@H](O)[C@H](Cc2ccccc2)NC(=O)OCc2cncs2)C(C)C)cs1	.	.	-5.63*	.	.	.
Cc1cc(C=O)c(C)n1-c1ccc(N2CCOCC2)cc1	.	0.01	1.14	.	.	.
Cc1ccc(N2Cc3ccccc3OC(C)C2=O)cc1 (stereo unspecified)	99.5*	.	-1.23	0.2	85.0*	0
O=C(Nc1cccc(-c2nc3ncccc3o2)c1)c1cc2ccccc2o1	26.1	-2.04	-1.51	0.1	89.0*	0.7
COc1cc(C(=O)NCCOc2cc(C)cc(C)c2)c(Br)c(OC)c1OC	86.2*	-1.52	-3.59	1.1	-7.7	0.1
SMILES	CYP2C19 inhib	Pyk2 oligo antag	Cav3 T inh	CYP2C9 act	CYP2C9 inhib	CYP2C19 activ
O=C(NCCN1CCOCC1)c1ccc(CS(=O)(=O)c2ccc(Br)cc2)o1	.	.	0.998	.	.	.
Cc1ccccc1-n1nc2c(c1NC(=O)c1c(-c3ccccc3Cl)noc1C)CS(=O)(=O)C2	-2.3	0.74	.	0.9	5.3	1
COc1ccc(OC)c(N(CC(=O)Nc2ccccc2C(=O)NCc2ccco2)S(C)(=O)=O)c1	90.0*	-1.17	0.0974	0.1	91.4*	0.1
O=C(Nc1ccc2ccccc2c1)c1cnccn1	56.5*	0.29	0.00323	1.2	-21.6	0.4
COc1ccc(C)cc1S(=O)(=O)Nc1ccccc1	23.9	-0.78	-1.26	0.6	38.2	0.8
Cc1nc(N2CCN(C(=O)c3ccco3)CC2)c2c3c(sc2n1)CCC3	85.6*	4.35	0.294	0.1	85.6*	0.1
Nc1ccc2nc(-c3ccccc3)sc2c1	71.6*	-2.9	-0.884	0.5	50.8*	0.3
C=CCn1c(=O)c2c(C)c(C)sc2n2c(Nc3ccccc3)nnc12	10.7	-3.03*	0.842	0.7	27.9	0.9
C=CCn1c(COc2ccccc2)nnc1SCC(=O)O	5.3	-0.04	0.907	0.9	8.7	0.9
Cc1cc(S(=O)(=O)N2CCN(Cc3ccccc3)CC2)c(C)s1	98.6*	.	-2.02	0.4	61.9*	0
CCCn1nc(NC(=O)c2cccs2)c2cc3cc(OC)ccc3nc21	17.9	-2.39	-0.137	0.4	56.4*	0.8
CCC1(C)CC(CCNS(=O)(=O)c2ccc(C)cc2)(c2ccc(C)cc2)CCO1 (stereo unspecified)	69.0*	-0.89	-5.35*	0.5	53.3*	0.3
COC(=O)C(Cc1ccccc1)NC(=O)COc1ccc(C(C)(C)C)cc1 (stereo unspecified)	18.3	-0.69	-6.09*	0.8	18.6	0.8
CC1=C(C#N)C(Nc2ccc(C)cn2)(C(F)(F)F)C(=O)N1 (stereo unspecified)	89.1*	-1.18	0.494	0.6	41.7	0.1
O=C(O)C1C2C=CC(O2)C1C(=O)NCc1ccccc1Br (stereo unspecified)	6.7	-0.37	-0.16	0.8	18.5	0.9
Cc1ccc(C)c(-n2ccnc2SCC(=O)O)c1	3.5	1.17	-1.81	0.4	58.9*	1
O=C(CSc1nnc(-c2ccc(OC(F)F)cc2)o1)NC(=O)NCc1ccco1	-12.7	0.87	-0.233	1	-2.6	1.1
S=c1[nH]nc(-c2ccc(Cl)cc2)n1Cc1ccccc1	.	-0.71	-3.62	.	.	.
Cn1c(Sc2ccc(C(F)(F)F)cc2[N+](=O)[O-])nnc1-c1ccccc1	33.5	0.86	0.905	2*	-100.2	0.7
c1ccc(CN2CCC3(CC2)Nc2ccccc2CO3)cc1	90.7*	0.81	0.31	0.9	7.8	0.1
COC(=O)c1c(-c2cccc(OC)c2)csc1N	26.9	.	0.000151	1.1	-11.1	0.7
Cc1cc(C)n(-c2nc(SCCN(C)C)c3c4c(sc3n2)COC(C)(C)C4)n1	23.1	0.39	-0.00712	0.7	25.7	0.8
CCOc1ccc(N(CC(=O)NCc2ccco2)S(=O)(=O)c2ccc(OC)c(OC)c2)cc1	97.9*	0.04	0.399	0.4	61.9*	0
Cc1nn(CC(O)COc2ccc3c(c2)CCC3)c(C)c1Br (stereo unspecified)	24.4	-0.37	-1.48	1	-1.1	0.8
CSc1nc(NC(C)=O)nc(C)c1Br	.	0.13	1.27	.	.	.
CCOc1cc(S(=O)(=O)Nc2ccccc2CC)ccc1Cl	81.7*	-0.3	-5.76*	1.8	-84.8	0.2
c1ccc(Cn2c(CN3CCCC3)nc3ccccc32)cc1	57.9*	0.31	0.221	0.9	8.4	0.4
NC(=O)C1CCN(C2=C(Cl)C(=O)c3ccccc3C2=O)CC1	16.7	0.28	-0.681	0.9	12.3	0.8
O=C(c1ccccc1F)N1CCN(Cc2cccc(Cl)c2)CC1	.	-0.75	.	.	.	.
COc1ccc(-n2c(=O)c3ccccc3n(CC(=O)NC3CCCC3)c2=O)c(OC)c1	-13.8	-0.5	0.165	1.1	-5.6	1.1
